# The sample as a whole holds a higher share of hits than the screen did.
# Tg IFNy HTS: T. gondii growth inhibition under IFN-gamma; activity change, negative = inhibition, % (concentration not given with the values); Toxoplasma gondii growth in IFN-gamma-treated host cells; hits give low values; hit rate 3.8% among 69,000; in the data active = activity change below about -70%, passing the limit was not always enough;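 note: host cells are HeLa cells infected with Toxoplasma gondii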
# The depositor's hits bear a star; i = inactive; ! = not active in a repeat.
SMILES,Tg IFNy HTS
CCOc1ccc(-c2nc(Cn3ccn4nc(-c5ccc(C)c(C)c5)cc4c3=O)c(C)o2)cc1OC,-63.5
CCOC(=O)N1CCC2(CC1)OC(=O)C(C)=C2C(=O)NCCCOC(C)C,83.8
Cc1ccc(NC(=O)Cn2ncc3c(N4CCCCCC4)ncnc32)cc1F,-101.1*
CCCCCN(CCCCC)C(=O)C(CCC(=O)O)NC(=O)c1ccc(Cl)c(Cl)c1 (stereo not drawn),5.9
COc1ccc(CC(=O)Nc2ccc(-c3nc(Cn4cc(C)cn4)c(C)o3)cc2)cc1,-51.4
O=C(C1CCc2ccccc2O1)N(CCO)Cc1cccs1 (stereo not drawn),4.4
CSc1ccc(-c2noc(-c3c(O)c4ccc(F)cc4[nH]c3=O)n2)cc1,0.2
CCOc1ccc(NC(=O)N2CCC3(CC2)NC(=O)c2cc(F)ccc2N3C)cc1,204.1
COc1ncccc1-c1cncc(C(=O)N2CCCCC2)n1,-0.1
COc1ccc2c(c1)NC1(CCN(C(=O)COc3cccc(C)c3)CC1)c1cccn1-2,-129.4*
O=C(Nc1ccccc1F)c1c(O)c2cccnc2n(-c2cccc(F)c2)c1=O,24.6
Cc1cc(C)c2c(CC(=O)NCC3CCC(c4nnc(-c5cnccn5)o4)CC3)coc2c1 (stereo not drawn),-5.1
CC(C)SCC(=O)N1Cc2cnc(-c3ccccc3)nc2C1,39.4
CC(=O)CC/C=C(\C)CC/C=C(\C)CC/C=C(\C)CCC=C(C)C,-77.2*
Cc1cnc(N2CC3(CCN(S(=O)(=O)C4CC4)C3)C2)nc1,1.3
N#C[C@@H]1[C@@H](c2ccccc2-c2cccc(F)c2)[C@H](CO)N1C(=O)NC1CCCCC1,11.5
O=C1CCCC2(CCN(Cc3ccc(F)cc3)CC2)N1,41.2
Cc1ccc(Sc2ncnc3ccsc23)cc1,46.0
CN(C)c1cc(C(=O)Nc2ccccc2OCC2CCCCO2)ccn1 (stereo not drawn),-8.1
O=C(COc1ccc(NC2=NS(=O)(=O)c3ccccc32)cc1)N1CCOCC1,1.9
Cc1[nH]c2ccccc2c1CCNC(=O)c1cccs1,28.5
Cc1ccsc1C(=O)N1CCc2nc(N3CCOCC3)nc(NC(C)C)c2C1,-20.4
CCc1cccc(NC(=O)Cn2ncc3c(N4CCN(c5ccccn5)CC4)ncnc32)c1,-62.2
CCS(=O)(=O)N1CCc2nc(-c3cccc(F)c3)nc(NC3CC3)c2C1,-34.8
CC(C)N1CCC2(C=C(C(=O)NC3CC3)c3ccccc32)CC1,-4.0
SMILES,Tg IFNy HTS
O=C(c1n[nH]c2c1CCCCCC2)N1CCCN(c2ccccn2)CC1,9.9
C[C@@H]1CN([C@H](C)CO)C(=O)c2cc(N(C)C)ccc2O[C@@H]1CN(C)CC1CCCCC1,7.7
COCC(=O)Nc1ccc2c(c1)C(=O)N(C)C[C@H](OC)[C@@H](C)CN(CCc1ccccc1)[C@H](C)CO2,12.8
CO[C@H]1COC[C@@H]1NC(=O)CCSc1ccc2c(c1)OCCO2,2.8
CCOC(=O)c1nc(Nc2cccc(C)c2)c2ccccc2n1,-9.7
Cc1ccc(NC(=O)c2nnn(Cc3nc(-c4ccc(Cl)cc4)oc3C)c2C)c(C)c1,15.3
CN(Cc1ccc(-n2cccn2)cc1)C(=O)c1cn(CC2CCCNC2)nn1 (stereo not drawn),2.8
CN(C)CC/C=C1/c2ccccc2COc2ccccc21,16.0
COCC(=O)Nc1ccc2c(c1)OC[C@@H](C)N(C)C[C@@H](C)[C@@H](OC)CN(C)C2=O,-18.6
C[C@@H]1CCCCO[C@H](CN(C)S(=O)(=O)c2ccc(Cl)cc2)[C@@H](C)CN([C@H](C)CO)C(=O)c2cc(NC(=O)Nc3ccc(C(F)(F)F)cc3)ccc2O1,45.1
CC(C)CS(=O)(=O)N1CCc2cc(C(=O)NC(C)C)c(N(C)C)nc2CC1,-0.3
Cc1cc(C)c(N(Cc2ccccc2)S(=O)(=O)c2ccc(OCCNC(=O)c3cc4ccccc4o3)cc2)c(C(=O)NO)c1,-72.3*!
O=C(NCCc1csc(-c2cccc(F)c2)n1)c1cccc(F)c1,-59.2
CCCCN(CC)CCCNC(=O)C1=C(C)C(=O)OC12CCN(S(C)(=O)=O)CC2,13.2
CC1CCN(c2ncnc3c2cnn3CC(=O)NCc2ccc(F)cc2)CC1,-95.3*
O=C(Cn1ncc2c(N3CCN(c4ccccn4)CC3)ncnc21)Nc1ccc(Br)cc1,-15.0
CC(C)[C@H]1CN(Cc2ccco2)CCN1Cc1cccs1,32.3
Cc1cc(F)ccc1NC(=O)c1c(O)c2cccnc2n(-c2ccccc2)c1=O,-26.8
C[C@@H]1CN([C@H](C)CO)C(=O)c2cc(C#CC3(O)CCCC3)cnc2O[C@@H]1CN(C)S(=O)(=O)c1cccc(F)c1,63.0
Cc1ccc(CNC(=O)c2ccc(-c3nc(CN4CCc5ccccc54)c(C)o3)cc2)cc1,72.2
O=S(=O)(c1ccccc1Cl)N1CCC2(CC1)Nc1ccc(Cl)cc1-n1cccc12,3.1
c1csc(-c2cncc(-c3nnc(-c4cccc5ccccc45)o3)c2)c1,-101.6*
c1cncc(-c2[nH]c3ncccc3c2CN2CCSCC2)c1,-34.0
CC(C)c1nnc(NC(=O)COc2ccc3c(c2)OCO3)s1,-84.6*
Cn1nc(-c2ccc(S(N)(=O)=O)s2)cc1C(F)(F)F,23.5
SMILES,Tg IFNy HTS
OC1(C(F)(F)F)CC(c2ccc3c(c2)Nc2ccccc2S3)=NN1 (stereo not drawn),-49.3
CC1CCN(Cc2c(O)ccc3c4c(c(=O)oc23)CCC4)CC1,-23.9
Clc1ccc(-c2noc(-c3cn[nH]c3-c3ccccc3)n2)cc1,-67.2
COc1cccc(CN2CC[C@]3(CCC[C@@H]3C(=O)N3CCOCC3)C2)n1,-44.5
CC1(C)CC[C@]2(C(=O)O)CC[C@]3(C)C(=CC[C@@H]4[C@@]5(C)CC[C@H](O)C(C)(C)[C@@H]5CC[C@]43C)[C@@H]2C1,-72.0*!
Cc1occc1C(=O)N1CCC2(CC(Nc3cccc(C#N)n3)CO2)C1 (stereo not drawn),-98.0*
CCn1ccc(C(=O)N2CCC(c3ncc(C(=O)Nc4ccccc4OC)c(C)n3)CC2)n1,-50.3
Cc1ccc(-c2cc(-c3ccccc3)nc(-n3nc(C)cc3C)n2)cc1,-103.5*
CCCOc1ccc2nc(NC(=O)OC)[nH]c2c1,-73.0*!
Cc1nc2ncccn2c1C(=O)N1CCCC(C(=O)c2ccc3c4c(cccc24)CC3)C1 (stereo not drawn),-0.8
CCCOC1CCCN(Cc2ccc(O)c(O)c2)C1 (stereo not drawn),-41.8
O=S(=O)(CCOc1ccccc1)N1CCOCC1,26.2
CCCCC[C@H](O)/C=C/[C@H]1[C@H](O)CC(=O)[C@@H]1CCCCCCC(=O)O,13.6
Cc1ccc(C(=O)Nc2ccc(Oc3cc4cnn(C)c4cc3-c3cn[nH]c3)c(F)c2)c(=O)n1-c1ccc(F)cc1,-73.6*
CO[C@@H](CN(C)C(=O)c1cnccn1)[C@H](C)CN([C@@H](C)CO)S(=O)(=O)c1ccccc1,-2.9
C[C@H](c1ccc(F)cc1)n1c(CCN)n[nH]c1=O,-9.7
COc1ccc(-c2csc(CCNC(=O)Cc3c(C)noc3C)n2)cc1,6.6
Cc1ccc(SCCNS(C)(=O)=O)cc1,3.2
CCOC(=O)c1nc(Nc2cccc(OC)c2)c2ccccc2n1,-4.5
CCCS(=O)(=O)N1CCC2(CC1)CC(N(C)Cc1ccccc1)CO2 (stereo not drawn),-29.5
CCOc1ccc(-c2nc(CN(C)S(=O)(=O)c3ccc(C)c(C)c3)c(C)o2)cc1,-102.3*
COc1c(C)c2c(c(O)c1C/C=C(\C)CCC(=O)OCCN1CCOCC1)C(=O)OC2,-76.1*
